# According to ChEMBL document CHEMBL3988442, “University of Dundee, Small-Polar-MMV Screening Library” (2021):
# Out of some 69,000 compounds screened, about 1,000 (1.4%) showed an effect of 50% or more. The sample holds strong results, similar compounds and a random draw of the others, so the mix is not that of the screen.
# Test system: Leishmania donovani
# Test: Leishmania intramacrophage assay
# Assay type: functional, organism-based
# Design: scale not given: in the data most compounds retested in dose-response had high values
compound,measurement,setting,value
Cc1nc(C)n(CC2CCCN(Cc3ccc(C(N)=O)cc3)C2)n1 (configuration not stated),Percent Effect,"30 µM, 30.03 µM",-3.523%
Cc1ccc(F)c2c1N(C(=O)c1cn(CC(=O)N(C)C)nn1)CCC2,Percent Effect,"30.3 µM, […]",-28.86%
CCCSCC(=O)NS(=O)(=O)c1ccc2c(c1)OCCO2,Percent Effect,"30 µM, 30.03 µM",12.46%
O=C(O)C(F)(F)F.O=C(O)C(F)(F)F.c1c(CN2CCCC2)nc2n1CCN(C1CCOCC1)C2,Percent Effect,"30.3 µM, […]",25.13%
Cc1ccc(-c2ccccc2CC2(C(=O)NC(C)C)CCCNC2)cc1 (configuration not stated),Percent Effect,"30.3 µM, […]",53.92%
CC(C)NC(=O)C1(Cc2ccccc2-c2ccccc2)CCCNC1 (configuration not stated),Percent Effect,"30.3 µM, […]",40.16%
CC(C)NC(=O)C1(Cc2ccccc2-c2cncnc2)CCCNC1 (configuration not stated),Percent Effect,"30.3 µM, […]",16.97%
CC(C)(C)C(O)CN1CCN(C(=O)c2cccc3ncccc23)CC1 (configuration not stated),Percent Effect,"30 µM, 30.03 µM",14.67%
Cc1cc(NCc2cn(C)nc2-c2cccnc2)n(C)n1,Percent Effect,"30.3 µM, […]",-18.07%
O=C1NCCCc2[nH]c(-c3nc(C4CC4)no3)nc21,Percent Effect,"30.3 µM, […]",0.06758%
Nc1ccc(-c2cc(O)cc(CCC3CCCCN3)c2)cn1 (configuration not stated),Percent Effect,"30.3 µM, […]",30.15%
Oc1cc(CCC2CCCCN2)cc(-c2ccncc2)c1 (configuration not stated),Percent Effect,"30 µM, 30.03 µM",12.39%
Oc1cc(CCC2CCCCN2)cc(-c2cccnc2)c1 (configuration not stated),Percent Effect,"30.3 µM, […]",51.21%
CC[C@@H](C)[C@H](NC(=O)NC1CCS(=O)(=O)C1)C(=O)NCc1ccncc1 (some centres not stated),Percent Effect,"30.3 µM, […]",-5.4%
CCNC(=O)CN(CC)S(=O)(=O)c1c(Br)cc2[nH]c(=O)oc2c1Cl,Percent Effect,"30.3 µM, […]",26.48%
COC(=O)C(C)CN(C)S(=O)(=O)c1c(Br)cc2[nH]c(=O)oc2c1Cl (configuration not stated),Percent Effect,"30.3 µM, […]",53.15%
CNC(=O)CN(C)S(=O)(=O)c1c(Br)cc2[nH]c(=O)oc2c1Cl,Percent Effect,"30.3 µM, […]",30.57%
COc1cc(OC)c(-c2nc3c([nH]2)c(C2CC2)nn3C)cc1OC,Percent Effect,"30.3 µM, […]",40.91%
CC(C)c1ncncc1C(=O)NCCN1CCOCC1,Percent Effect,"30.3 µM, […]",-51.02%
CC(C)c1cc(NC(=O)c2ccc([S+]([O-])C(C)C)cc2)[nH]n1 (configuration not stated),Percent Effect,30 µM,33.29%
Cc1ccc(C(=O)Nc2cc(C(C)C)n[nH]2)cn1,Percent Effect,"30 µM, 30.03 µM",-3.681%
CC(C)c1cc(NC(=O)c2cccnc2)[nH]n1,Percent Effect,30 µM,2.786%
CC(C)c1cc(NC(=O)c2ccc(C(=O)NC(C)(C)C)cc2)[nH]n1,Percent Effect,"30 µM, 30.03 µM",58.67%
CC(C)c1cc(NC(=O)c2ccncc2)[nH]n1,Percent Effect,30 µM,-9.457%
Cc1ccc(CC(=O)Nc2cc(C(C)C)n[nH]2)cn1,Percent Effect,30 µM,62.25%
CC(=O)N1CCC(NC(=O)Cc2nc3nc(C)cc(C)n3n2)CC1,Percent Effect,"30.3 µM, […]",9.867%
O=C(c1ccc(CN2CCCCC2)cc1)N1Cc2cnn(CCO)c2C1,Percent Effect,"30.3 µM, […]",4.685%
COCCNC(=O)Nc1ccc(-c2nc(C(C)C)no2)cc1,Percent Effect,"30.3 µM, […]",-5.463%
Cc1nn(C)c(Cl)c1C1CCCN1c1ncnc2c1CCC2 (configuration not stated),Percent Effect,"30.3 µM, […]",-27.23%
Cc1nn(C)c(C)c1C1CCCN1c1ncnc2c1CCC2 (configuration not stated),Percent Effect,"30.3 µM, […]",30.84%
COc1c(C2CCCN2c2ncnc3c2CCC3)c(C)nn1C (configuration not stated),Percent Effect,"30.3 µM, […]",55.59%
O=C(CN1CCSCC1c1ccccc1)N1CCCC1 (configuration not stated),Percent Effect,"30.3 µM, […]",-14.01%
O=c1ccc(-c2cccs2)nn1CN1CCCCCC1,Percent Effect,"30 µM, 30.03 µM",13.2%
Cc1cc(N2CCC(O)(CN(C)C)C2)c2cc3c(cc2n1)OCO3 (configuration not stated),Percent Effect,"30.3 µM, […]",-1.24%
Cn1cc(CN2Cc3cn(C)nc3C(COCC3CC3)C2)cn1 (configuration not stated),Percent Effect,"30.3 µM, […]",53.65%
COc1ccc(CN2Cc3cn(C)nc3C(COCC3CC3)C2)cc1 (configuration not stated),Percent Effect,"30.3 µM, […]",16.82%
Cn1cc2c(n1)C(COCC1CC1)CN(Cc1ccsc1)C2 (configuration not stated),Percent Effect,"30.3 µM, […]",-18.37%
CCN(CC1CCOC1)C(=O)Nc1ccc(N2CCCC2)nc1 (configuration not stated),Percent Effect,"30 µM, 30.03 µM",21.14%
COCCN(Cc1cnn(C)c1)C(=O)C1CCCN(C2CCOCC2)C1 (configuration not stated),Percent Effect,"30.3 µM, […]",2.022%
CC(C)c1nnc2n1CCN(C(=O)CN1Cc3ccccc3C1=O)C2,Percent Effect,"30 µM, 30.03 µM",-6.489%
COc1cccc(NC(=O)CNc2ccc(C(=O)N(C)C)c(Cl)c2)c1,Percent Effect,"30.3 µM, […]",28.32%
CC(C)CNC(=O)c1ccc(NC(=O)NC(C)C)cc1Cl,Percent Effect,"30.3 µM, […]",-0.4257%
CC(CC(=O)Nc1ccc(C(=O)N(C)C)c(Cl)c1)n1cccc1 (configuration not stated),Percent Effect,"30.3 µM, […]",51.53%
CCCN1CCCCC1C(=O)Nc1ccc(-c2nnc[nH]2)cc1 (configuration not stated),Percent Effect,"30.3 µM, […]",6.317%
CC(C)N(CC(=O)Nc1ccc(Br)cc1Cl)Cc1cccnc1,Percent Effect,"30.3 µM, […]",0.9398%
Cc1ccnc(CNC(=O)C2CC(=O)N(CCN(C)C)C2)c1 (configuration not stated),Percent Effect,"30.3 µM, […]",7.855%
c1cnc2c(CN3CCCCC3c3ccncn3)cnn2c1 (configuration not stated),Percent Effect,"30.3 µM, […]",9.705%
CNc1nccc(C2CCCCN2Cc2cnn3cccnc23)n1 (configuration not stated),Percent Effect,"30.3 µM, […]",53.78%
CN(C)c1nccc(C2CCCCN2Cc2cnn3cccnc23)n1 (configuration not stated),Percent Effect,"30.3 µM, […]",15.49%
Cc1csc2c(=O)n(CCN3CCC(c4ccccc4)CC3)cnc12,Percent Effect,"30.3 µM, […]",-32.46%
Cc1nccn1CCCN1CCCC(c2nccn2CC2CCC2)C1 (configuration not stated),Percent Effect,"30.3 µM, […]",28.26%
Cc1nccn1CCCN1CCCC(c2nccn2C)C1 (configuration not stated),Percent Effect,"30.3 µM, […]",28.64%
Cc1nccn1CCCN1CCCC(c2ccccc2)C1 (configuration not stated),Percent Effect,"30.3 µM, […]",72.11%
Cc1cnn(CCNCc2c(C)nn(-c3ccccc3)c2C)c1,Percent Effect,"30.3 µM, […]",-2.378%
CC(C)c1nc(C(=O)N2C[C@H](C(C)C)[C@@H](N)C2)cs1,Percent Effect,"30.3 µM, […]",39.61%
COCCn1nc(C(=O)N2CCN(C)CC2C)ccc1=O (configuration not stated),Percent Effect,"30.3 µM, […]",4.243%
Cc1nnsc1C(=O)NCC1CCN(c2ccccn2)CC1,Percent Effect,"30.3 µM, […]",51.71%
CCCc1nnsc1C(=O)NCC1CCN(c2ncccn2)CC1,Percent Effect,"30.3 µM, […]",10.89%
CCCc1nnsc1C(=O)NCC1CCN(c2ccccn2)CC1,Percent Effect,"30 µM, 30.03 µM",33.4%
COCC(C)NC(=O)c1cc(C)n(-c2cccc(OC)c2)c1C (configuration not stated),Percent Effect,30 µM,9.783%
CCNc1cc2c(nn1)CCN(C(=O)c1ccsc1)C2,Percent Effect,30 µM,18.6%
COc1ncccc1CNC(=O)C1=NN(c2ccccc2)C(=O)CN1,Percent Effect,"30.3 µM, […]",-11.09%
N#Cc1ccc(CNC(=O)C2=NN(c3ccccc3)C(=O)CN2)cc1,Percent Effect,"30.3 µM, […]",17.15%
COc1ccc(CNC(=O)C2=NN(c3ccc(C)cc3)C(=O)CN2)cc1,Percent Effect,"30.3 µM, […]",51.58%
COc1ccccc1CNC(=O)C1=NN(c2ccc(C)cc2)C(=O)CN1,Percent Effect,"30 µM, 30.03 µM",61.91%
COCc1ccc(CNC(=O)C2=NN(c3ccccc3)C(=O)CN2)cc1,Percent Effect,"30 µM, 30.03 µM",41.01%
COc1ccc(C)cc1CNC(=O)C1=NN(c2ccccc2)C(=O)CN1,Percent Effect,"30.3 µM, […]",34.24%
